According to article PMC7826789 (International Journal of Molecular Sciences, 2021):

Key:
Settings in all cases: Compound Concentration (nM):1000
MET(Y1235D) = tested on: MET(Y1235D)
MET = tested on: MET
MINK = tested on: T1, MINK
T1 construct: gene MINK1

MKK7 = tested on: T2, MKK7
T2 construct: gene MAP2K7

MKNK1 = tested on: MKNK1
MLCK = tested on: T3, MLCK
T3 construct: gene MYLK3

MLK1 = tested on: T4, MLK1
T4 construct: gene MAP3K9

MLK2 = tested on: T5, MLK2
T5 construct: gene MAP3K10

MLK3 = tested on: T6, MLK3
T6 construct: gene MAP3K11

MKNK2 = tested on: MKNK2
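Note: KINOMEscan scanMAX binding as percent activity remaining versus control; lower means stronger binding.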

Structure (SMILES)	Percent Control (MET(Y1235D)) [%]	Percent Control (MET) [%]	Percent Control (MINK) [%]	Percent Control (MKK7) [%]	Percent Control (MKNK1) [%]	Percent Control (MLCK) [%]	Percent Control (MLK1) [%]	Percent Control (MLK2) [%]	Percent Control (MLK3) [%]	Percent Control (MKNK2) [%]
CN(C)c1cc2c(Nc3ccc4c(cnn4Cc4ccccc4)c3)ncnc2cn1 [GW282974X]	100	94	100	95	74	98	89	95	100	
COc1cc2ncnc(Nc3ccc4c(cnn4Cc4ccccc4)c3)c2cc1OC.Cl [GW282449A]	100	100	87	100	100	100	100	100	100	76
COc1ccccc1-c1cc(/C=C2\C(=O)Nc3ncc(Br)cc32)cc(Br)c1O [GW442130X]	100	92	93	100	100	100	99	100	100	100
COc1ccc2[nH]c3c4[nH]c5ccc(OC)cc5c4c4c(c3c2c1)C(=O)NC4=O [GW296115X]	76	78	1.7	88	92	16	2.2	83	5.6	54
COc1cccc(-c2c[nH]c3c(N/N=C/c4ccncc4)ncnc23)c1 [GW814408X]	75	64	33	100	57	95	61	76	73	30
COc1ccc2c(-c3ccnc(Nc4cccc(OC(F)(F)F)c4)n3)cnn2n1 [GW810372X]	100	100	93	100	73	100	100	74	100	100
CN(C)CCNC(=O)Nc1ccc(N(C)c2ccnc(Nc3ccc(CS(C)(=O)=O)cc3)n2)cc1.Cl [GW830900A]	57	21	59	100	100	100	97	99	100	53
O=C1Nc2ccc(C(=O)c3ccco3)cc2C1=Cc1cc(Cl)c(O)c(Cl)c1 [GW406108X]	100	67	13	78	72	100	97	100	95	89
Nc1ncnc2occ(-c3ccc(NC(=O)Nc4cc(C(F)(F)F)ccc4F)cc3)c12 [GW770249X]	60	89	52	100	55	88	66	18	54	3.9
NS(=O)(=O)c1ccc(Nc2ncc(-c3ccccc3)o2)cc1 [GW572399X]	100	100	40	100	39	100	100	100	100	53
CC1=C(C(=O)Nc2ccc3[nH]ncc3c2)C(c2ccc3ccccc3c2)CC(=O)N1 (stereo not shown) [GSK270822A]	87	47	87	75	75	92	68	100	76	73
